Values joined by “and” are separate entries in the source; they are usually repeats but may differ in a detail not shown here. Equal values may be shown once. Active and inactive are the calls of the source. Calls follow the shape of the dose curve; as a rule, active = well fitted activation curve with a large enough effect; inconclusive = small, poorly fitted or top-dose-only effect; inactive = no such curve, though single readings can be large or run the other way.

Cytochrome P450 3A4 (Homo sapiens), sequence (P08684 whole entry, looked up): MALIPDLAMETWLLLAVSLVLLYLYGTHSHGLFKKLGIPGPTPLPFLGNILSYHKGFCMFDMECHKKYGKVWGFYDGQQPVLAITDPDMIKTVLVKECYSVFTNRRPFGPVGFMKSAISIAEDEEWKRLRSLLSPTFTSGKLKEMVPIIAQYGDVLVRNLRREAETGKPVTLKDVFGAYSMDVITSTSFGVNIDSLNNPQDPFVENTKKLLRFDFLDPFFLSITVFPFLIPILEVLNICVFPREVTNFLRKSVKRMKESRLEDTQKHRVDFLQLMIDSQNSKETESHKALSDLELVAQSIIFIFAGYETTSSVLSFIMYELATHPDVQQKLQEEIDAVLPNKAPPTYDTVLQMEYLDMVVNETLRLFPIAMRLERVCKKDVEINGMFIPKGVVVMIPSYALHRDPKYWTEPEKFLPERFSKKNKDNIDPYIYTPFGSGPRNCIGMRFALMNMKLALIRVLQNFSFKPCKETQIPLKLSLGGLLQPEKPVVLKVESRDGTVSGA

The experiment has as its target Cytochrome P450 3A4 (Homo sapiens) (UniProt P08684). Kind of experiment: qHTS Assay for Activators of Cytochrome P450 3A4 (AID 885). Also: nearly all actives have a fitted effect of over 65% in size. The note with it: recombinant CYP3A4, Luciferin-PPXE luminescence, 60 min; series mostly up to 57.1 µM. A digest of the protocol:
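Signal was normalized against complete inhibition by 57 uM ketoconazole. The reaction used 20nM CYP3A4 with 25uM Luciferin-PPXE, 10-min compound preincubation and a 60-min NADPH-supported step at RT.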
(In general: In qHTS, concentration-response curves come from the screen itself.)
As for `CC(C)=CCC/C(C)=C/C=C/C1=CC2(C)CC1(C)C(/C=C(\C)CCC=C(C)C)CC2=O` (configuration not stated), the activity change, positive = activation is -35% [at 11.4 µM] (inactive). The result for `CC12C=C(/C=C/c3ccccc3)C(C)(C1)C(c1ccccc1)CC2=O` (configuration not stated) reads -52.8% [at 11.4 µM] (inactive); that for `COc1ccccc1/C=C/C1=CC2(C)CC1(C)C(c1ccccc1OC)CC2=O` (configuration not stated), -56.9% [at 11.4 µM] (inactive); that for `COC(=O)C1=C(C)N(Cc2ccccc2)C2=C3C(=O)N(c4ccccc4)C(=O)C3[C@@](O)(C(=O)OC)C(=O)N2C1c1ccccc1` (some centres not stated), -39.6% [at 11.4 µM] (inactive) and -38.9% [at 11.4 µM] (inactive).

As for `COc1ccc(C#CC2C=CC(OC(C)=O)C(COC(C)=O)O2)cc1` (configuration not stated), the activity change, positive = activation was -88.8% [at 11.4 µM] (inactive). In the case of `CC1Cc2c(-c3ccccc3)nc3c(c2CO1)CN(CCOc1ccccc1)CC3` (configuration not stated) it was -39% [at 11.4 µM] (inactive). In the case of `C=CCOCC/C=C1/c2ccccc2C(OC)C1C` (configuration not stated) it was -43.5% [at 11.4 µM] (inactive); in that of `CCC(=O)CC(NC(=O)OC)c1ccccc1` (configuration not stated), -34.8% [at 11.4 µM] (inactive). The result for `COC(=O)C1=C(C)N(Cc2ccccc2)c2c(C(=O)OC)c(C(=O)OC)c(C(=O)OC)c(=O)n2C1c1ccccc1` (configuration not stated) reads -58.7% [at 11.4 µM] (inactive) and -55.1% [at 11.4 µM] (inactive); that for `COC(=O)[C@@H]1CC[C@H](C)[C@@H](c2ccc(C)cc2)N1C(=O)c1ccc(/C=N\OC[C@@H](O)[C@H]2O[C@H]3OC(C)(C)O[C@H]3[C@@H]2O)cc1`, -58.3% [at 11.4 µM] (inactive); that for `OCC1OC(C#Cc2ccccc2)C=CC1O` (configuration not stated), -40.9% [at 11.4 µM] (inactive) and -46.3% [at 11.4 µM] (inactive) and -31.2% [at 11.4 µM] (inactive). For the molecule `COC(=O)[C@@H]1CC[C@H](C)[C@@H](c2ccc(C)cc2)N1C(=O)c1ccc(/C=N\OC[C@@H](O)COCc2ccco2)cc1`, the activity change, positive = activation is -58.1% [at 11.4 µM] (inactive). `C=CCOC(=O)C(C(=O)CC)C(NC(=O)OC)c1ccc(F)cc1` (configuration not stated): the activity change, positive = activation was -52.3% [at 11.4 µM] (inactive). In the case of `CC12C=C(/C=C/c3ccc(C(F)(F)F)cc3)C(C)(C1)C(c1ccc(C(F)(F)F)cc1)CC2=O` (configuration not stated) it was -39% [at 11.4 µM] (inactive); in that of `C=C(C)C(O)/C=C/CCCCCCC` (configuration not stated), -33.5% [at 11.4 µM] (inactive); in that of `C=CCOC(=O)C(C(C)=O)C(NC(=O)OC)c1ccc2ccccc2c1` (configuration not stated), -46.5% [at 11.4 µM] (inactive). In the case of `COC1(C#CC2C=CC(OC(C)=O)C(COC(C)=O)O2)CCCCC1` (configuration not stated) it was -43% [at 11.4 µM] (inactive); in that of `C=CCC1(C)OC=Cc2nc3cc(Cl)c(Cl)cc3nc21` (configuration not stated), -59.2% [at 11.4 µM] (inactive). The result for `COc1ccc(O[C@H]2C=C[C@@H](c3ccccc3)O[C@H]2COC(=O)CC/C(C)=N/OCC[C@@H]2C=C[C@H](OC(C)=O)[C@H](COC(C)=O)O2)cc1` reads -91.8% [at 11.4 µM] (inactive). With `CCN1C(C)=C(C(=O)OC)C(c2ccccc2)N2C(=O)[C@](O)(C(=O)OC)C(c3ccccc3)C(C(C)=O)=C12` (some centres not stated), the activity change, positive = activation is -59.7% [at 11.4 µM] (inactive). As to `CCCCc1nc2c(c3c1CC(C)OC3)CN(CCOc1ccccc1)CC2` (configuration not stated), the activity change, positive = activation is -59.6% [at 11.4 µM] (inactive). In the case of `CC(=O)OCC1OC(C#Cc2ccccc2)C=CC1OC(C)=O` (configuration not stated) it was -91.5% [at 11.4 µM] (inactive) and -31.7% [at 11.4 µM] (inactive). The result for `C=CCOC(=O)C(C(C)=O)C(NC(=O)OC)c1ccco1` (configuration not stated) reads -42.1% [at 11.4 µM] (inactive); that for `CCOC(=O)[C@]1(C(NC(=O)OC)c2ccccc2)CCCC1=O` (some centres not stated), -34% [at 11.4 µM] (inactive).

As for `CC1Cc2c(COc3ccccc3)nc3c(c2CO1)CN(CCOc1ccccc1)CC3` (configuration not stated), the activity change, positive = activation is -42% [at 11.4 µM] (inactive). In the case of `CCC(=O)[C@]12O[C@@]3(C4C(=O)OCCC41)N(CC)C(C)=C(C(=O)OC)C(c1ccccc1)N3C2=O` (some centres not stated) it was -34.2% [at 11.4 µM] (inactive). The result for `COC(=O)C1=C(C)N(Cc2ccccc2)[C@]23O[C@](C(=O)OC)(C(=O)N2C1c1ccccc1)C1C(=O)N(c2ccccc2)C(=O)C13` (some centres not stated) reads -42.8% [at 11.4 µM] (inactive) and -32.3% [at 11.4 µM] (inactive); that for `CC(C)CN1CCc2nc(-c3ccccc3)c3c(c2C1)COC(C)C3` (configuration not stated), -40.3% [at 11.4 µM] (inactive); that for `COC(=O)NC(c1ccco1)[C@]1(C(C)=O)CCCC1=O` (some centres not stated), -35.9% [at 11.4 µM] (inactive). With `OCC1OC(c2ccc3c(c2)OCO3)C=CC1Oc1ccc(C2CCCC2)cc1` (configuration not stated), the activity change, positive = activation is -50.7% [at 11.4 µM] (inactive).

With `C=C(C)C(O)/C=C/C=C/c1ccccc1` (configuration not stated), the activity change, positive = activation was -32.8% [at 11.4 µM] (inactive).

Take `COC(=O)C1=C(C)N(Cc2ccccc2)C2=C3C(=O)N(C)C(=O)C3[C@@](O)(C(=O)OC)C(=O)N2C1c1ccccc1` (some centres not stated): the activity change, positive = activation was -32.3% [at 11.4 µM] (inactive).

Source of the values: PubChem BioAssay (NCATS).
